Whole data set: some 25,000 sequences, median “ln(normalized median fluorescence intensity)” near 7.1, cut for the highest 2% near 10. The list comes from a sample in which the highest values are over-represented; it also holds similar and randomly drawn sequences.

The test system of the experiment is PfSIP2 AP2 domain 1 (GST-tagged). Put plainly: gcPBM binding intensity (ln(normalized median fluorescence intensity)); higher = stronger DNA binding. An outline of the steps:
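Binding intensity is defined as the maximum Masliner-normalised natural-log median intensity across replicate spots for either probe orientation. It was measured on an Agilent 4 × 180k array of primer-extended double-stranded 36-bp intergenic genomic probes and negative controls, to which GST-tagged P. falciparum DNA-binding domains made in E. coli were applied for 1 h in 1× PBS with 1% milk, 0.2 mg/ml BSA, 0.5% salmon testes DNA and 0.03% Triton X-100. Detection was by Alexa488 anti-GST antibody and scanning at 488 nm.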
With “TATATAAAAAATAGGTGGTCAACTTAAATATTTTAT [XGTACX_site4495]”, the “gcPBM binding intensity (ln)” value is 7.16.

As for “TGTTATTATAACATTTTTTTCAAAATAGCTTTAGAA [CACACA_negctrl_site266]”, the “gcPBM binding intensity (ln)” value is 6.77.

Regarding “TCAACCAAAACATAAGCATGCAATATATTTTTATAC [TGCATGCA_site560]”, the “gcPBM binding intensity (ln)” value is 7.16.

With TTTTTTGTTTGAATGGTGCATTTTGTAATTATATTT, the “gcPBM binding intensity (ln)” value came out at 10.6.

Take “TATATATATATATATACATGCATATTTTTTATTTTT [TGCATGCA_site464]”: the “gcPBM binding intensity (ln)” value was determined as 9.67.

As to “ACTTTTTTTTTGTGTGTGCACTCGATTATATACATA [GTGCAC_site9846]”, the “gcPBM binding intensity (ln)” value turned out to be 10.3.

In the case of “CATAATATGTGGACTTTACACACTTGTTTTAAAATT [CACACA_site819]”, the “gcPBM binding intensity (ln)” value stood at 6.87.

For the sequence “TATATATAATATAGTGCATGTAAAAAATAAACCATG [TGCATGCA_site932]”, the “gcPBM binding intensity (ln)” value worked out at 9.18.

Regarding “TTTAGTTTTTATATAGCACACATATTGTGATTATGT [CACACA_site8316]”, the “gcPBM binding intensity (ln)” value was 6.96.

For “TTAAAAGTTATGGATACACACATATAAATATAGATT [CACACA_site7175]”, the “gcPBM binding intensity (ln)” value worked out at 6.77.

As for “TACGTTGTATATTTTTGTACATATTGAATTACAAAA [XGTACX_site5906]”, the “gcPBM binding intensity (ln)” value is 6.95.

For the sequence “TTCTAATATTTACATAATATATAGAAATATAAAGGT [XGTACX_negctrl_site504]”, the “gcPBM binding intensity (ln)” value amounted to 7.4.

In the case of “TTTTATAAATACACACGTACGTGTGCATAACGTTTT [XGTACX_site3199]”, the “gcPBM binding intensity (ln)” value was 7.21.

With “ATATTTTTATTTTCTTTACACACCACATAATTTTTT [CACACA_site4060]”, the “gcPBM binding intensity (ln)” value stood at 7.09.

As for “AAGCGAATCTATATCACACACAAAAAAATCAGACTA [CACACA_site7072]”, the “gcPBM binding intensity (ln)” value came to 6.94.

Regarding “AGTTATTTTTATATTTCACACACATATACTTTTACA [CACACA_site9357]”, the “gcPBM binding intensity (ln)” value came out at 7.21.

As to “TATGTATAAATATATGCACACATATATATATTTATA [CACACA_site9150]”, the “gcPBM binding intensity (ln)” value stood at 7.18.

Consider TAGGCCTTAAATCGTGTGCACTTTTTTTTTTTTTTT, for which the “gcPBM binding intensity (ln)” value worked out at 10.7.

Consider “ATATAAATTTAATACACACCCAAAAAAAAAAAAAAA [CACACA_site3750]”, for which the “gcPBM binding intensity (ln)” value turned out to be 6.89.

Regarding TTTTTTTTTTTGTGAGTGCACGTATGAAGAGAAAAA, the “gcPBM binding intensity (ln)” value came to 10.8.

For the sequence “TCTATTTTTTATATGGTGCATTGTTCTTATTAATAT [GTGCAC_site9392]”, the “gcPBM binding intensity (ln)” value worked out at 10.5.

Consider ATTCATTTACCAATGGTGCAATATATTTTTATAATG, for which the “gcPBM binding intensity (ln)” value stood at 10.3.

For the sequence “GTATGTAATATTTTAGTGCAAAAAAAAAAAAAAAAA [GTGCAC_site9790]”, the “gcPBM binding intensity (ln)” value turned out to be 8.3.

Consider “AATTCATTTTACCCATGTACACAATTATATTTTATA [XGTACX_site4127]”, for which the “gcPBM binding intensity (ln)” value was 7.23.

Take CATGAGGTATAAAAGGTGCAAATTAATGAGAACATT: the “gcPBM binding intensity (ln)” value was determined as 11.1.

As for “TAAACATAAATATGCACACATATACATATATTCATA [CACACA_site2667]”, the “gcPBM binding intensity (ln)” value was 7.34.

For “AGGTTATAAATAAATACACACATACAAAAATATGAC [CACACA_site4773]”, the “gcPBM binding intensity (ln)” value came to 6.94.

As for “TTTAACTTTTATATAACACACATATTGTAATTATGT [CACACA_site6486]”, the “gcPBM binding intensity (ln)” value is 7.05.

For “TATGCACCCAGACACACACACACAACTAAAAAATAA [CACACA_site2567]”, the “gcPBM binding intensity (ln)” value came to 10.7.

Turning to “GGTATACATATTAAATGTACATATTTTAACAATAAG [XGTACX_site4868]”, the “gcPBM binding intensity (ln)” value came to 7.1.

As to “AAAAAAAATTTAATTGCACACAGGAAAATATAATTT [CACACA_site3810]”, the “gcPBM binding intensity (ln)” value is 7.01.

As to “AATTTATAAATAATTAATTTGATAAATTATAAAGGG [GTGCAC_negctrl_site544]”, the “gcPBM binding intensity (ln)” value worked out at 7.02.

On to “AAAGAAATAAGGTGCACACATATACAGATATATATA [CACACA_site4399]”, for which the “gcPBM binding intensity (ln)” value turned out to be 11.9.

Regarding “ATATATATATAAAGTTGTACATTTTTTATTTTTTCA [XGTACX_site7847]”, the “gcPBM binding intensity (ln)” value came to 9.04.

As for “TTAATGTTTGAAAGAGTGCACATAACAAAAAAAAAA [GTGCAC_site9623]”, the “gcPBM binding intensity (ln)” value came out at 11.1.

Turning to “ATATATTTATTAAGGTGTACAAAAATTATGTTGCAT [XGTACX_site7546]”, the “gcPBM binding intensity (ln)” value worked out at 7.16.

With “TAATTATTTTAAAAAGTGCATTAAAAGATATTAAAT [GTGCAC_site9694]”, the “gcPBM binding intensity (ln)” value is 8.22.

On to “GCAATTTTTTTTAAGAGTACTAATATATTATAGTGG [XGTACX_site7316]”, for which the “gcPBM binding intensity (ln)” value amounted to 7.11.

With “TGTTGTATATCTCTATATAGCTATATTGTATATATA [TGCATGCA_negctrl_site323]”, the “gcPBM binding intensity (ln)” value was found to be 6.97.

Turning to “ATATAAATTGGCAATAGTACATAAAGGCATAGAAAG [XGTACX_site2674]”, the “gcPBM binding intensity (ln)” value was determined as 7.31.

In the case of “AAAATATAAATTCATGTGCACATATATATTTTGTTA [GTGCAC_site9782]”, the “gcPBM binding intensity (ln)” value stood at 8.24.

Take “TCTTTCCTTATTAAAACACACAAATACATTATTTAA [CACACA_site2147]”: the “gcPBM binding intensity (ln)” value is 7.13.

For “TACATGCTTATTTTAACACACAAATGGTAGTAATAA [CACACA_site766]”, the “gcPBM binding intensity (ln)” value came out at 6.93.

Consider CATATATAAATATGTATGCACTTTAACAAAATGTAT, for which the “gcPBM binding intensity (ln)” value came to 7.74.

Take “AATATATAGAGAGATATGCACACTGTATGAATGCAC [CACACA_site2677]”: the “gcPBM binding intensity (ln)” value amounted to 10.3.

Take “ATTATGCACCAACACACACACACACCCCTAAAAAAT [CACACA_site2568]”: the “gcPBM binding intensity (ln)” value was 10.8.

The values are drawn from the supplement of paper PMC11417369.
